PfHsp90 yeast 2 = growth inhibition of yeast expressing Plasmodium Hsp90 | S. cerevisiae expressing PfHsp90, BacTiter-Glo ATP, 48 h; yeast lacking PDR1 and PDR3 efflux regulators | inhibition, % at 9.4 µM | 310,000 compounds, 0.32% hits;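 active means every replicate shows inhibition above about 80%, whatever the replicate mean, limit read from the data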;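 further: 0% = DMSO neutral controls and 100% = 20 µM radicicol positive controls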
tim23-1 inh = growth inhibitors of tim23-1 mutant yeast | S. cerevisiae tim23-1 growth, BacTiter-Glo luminescence, 24 h | inhibition, % at 20 µM | AID 463212 | 330,000 compounds, 1.3% hits;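 active means growth inhibition of the mutant yeast at or above 50%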;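 further: temperature-sensitive mutant grown at 25 °C; plate controls were DMSO-treated mutant yeast for no effect and medium wells lacking yeast for full effect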
tim10-1 inh = inhibits growth of tim10-1 mutant yeast. S. cerevisiae tim10-1 ts strain growth, BacTiter-Glo, 24 h. inhibition, % at 20 µM. 330,000 compounds, 2.2% hits;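 active means inhibition of at least 40%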;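 further: mutant grown at 25 °C; 0% = DMSO wells with yeast and 100% = wells holding no yeast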
Calb FLC = affects C. albicans growth with fluconazole; 300,000 compounds, 0.57% hits; growth inhibition, % (no concentration beside the values); C. albicans CaCi-2 (fluconazole-resistant clinical isolate) + fluconazole, Alamar Blue growth, 48 h;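 active means growth inhibition above about 58% in most replicates, limit read from the data, passing the limit was not always enough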;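 further: all wells also contain fluconazole at 8 µg/ml as a sub-toxic cotreatment; 0% = median of DMSO wells and 100% = median of geldanamycin control wells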
SKKanGAS inh = blocks kanamycin growth of S. pyogenes SKKanGAS strain; BacTiter-Glo, 6 h; inhibition, % at 7.5 µM; AID 1662; 300,000 compounds, 1.3% hits;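 active means mean replicate score, as percent of positive control median, at least 50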;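 further: strain carries kanamycin resistance gene driven by streptokinase promoter and grows in 40 µg/ml kanamycin; loss of luminescence reflects streptokinase promoter inhibition or plain growth inhibition; 0% = median of DMSO wells and 100% = positive control at its reference dose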
TIM10 inh = growth inhibitors of TIM10 yeast strain; S. cerevisiae TIM10 strain growth, BacTiter-Glo luminescence, 24 h; inhibition, % at 10 µM; 330,000 compounds, 1.4% hits; AID 463195;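 active means inhibition of 40% or more at the single tested concentration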;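 further: wild-type TIM10 isogenic control strain grown at permissive 25 °C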
tim10-1 confirm = confirmation of tim10-1 mutant yeast growth inhibitors; inhibition, % at 20 µM; shares compounds with tim10-1 inh; 7,400 compounds, 56% hits; S. cerevisiae tim10-1 ts strain growth, BacTiter-Glo, 24 h; AID 463213;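 active means inhibition of yeast growth at or above a set limit in either of two repeat tests at 20 µM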;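 further: tim10-1 mutant grown at permissive 25 °C to find synthetic lethal compounds; 0% = DMSO yeast wells and 100% = medium wells without yeast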
TIM10 conf = confirmation of TIM10 yeast growth inhibitors. 4,600 compounds, 63% hits. inhibition, % at 10 µM. shares compounds with TIM10 inh. S. cerevisiae tim10 strain growth, BacTiter-Glo luminescence, 24 h;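 active means inhibition of yeast growth at or above a set limit in either of two replicates at 10 µM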;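 further: this counterscreen used the strain with wild-type TIM10; 0% = yeast with DMSO and 100% = medium wells lacking yeast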
tim23-1 confirm = confirmation of tim23-1 mutant yeast growth inhibitors; shares compounds with tim23-1 inh; S. cerevisiae tim23-1 growth, BacTiter-Glo luminescence, 24 h; inhibition, % at 20 µM; 4,400 compounds, 83% hits; AID 463218;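 active means inhibition above about 39% in either of two replicate wells at 20 µM, limit read from the data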;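 further: temperature-sensitive tim23-1 mutant grown at 25 °C; 0% = DMSO wells with yeast and 100% = medium wells without yeast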
* hit, by the source's call; . = no result given. An excerpt weighted towards active compounds, which were near 4.7% of everything screened.

SMILES	PfHsp90 yeast 2	tim23-1 inh	tim10-1 inh	Calb FLC	SKKanGAS inh	TIM10 inh	tim10-1 confirm	TIM10 conf	tim23-1 confirm
N/C(Cc1ccc(Cl)c(Cl)c1)=N\OC(=O)c1cccs1	104*	62*	56*	101*	7	86*	-4	84*	42*
Cc1cc(C)c2c(N)c(S(=O)c3ccc(C(C)(C)C)cc3)sc2n1 (stereo not given)	-5	60*	63*	3	0	35	44*	.	62*
Cn1c(SCC(=O)N/N=C/c2ccccn2)nnc1-c1ccccc1	-21	4	-11	0	1	16	.	.	.
N#C/C(=C(/O)c1ccc(Cl)c([N+](=O)[O-])c1)c1nc2ccccc2[nH]1	4	6	19	3	0	1	.	.	.
Cc1cccc(NC(=S)NNC(=O)COc2ccc(Cl)cc2Cl)c1	-22	52*	46*	10	0	43*	32*	0	42*
COC1(C)CC2C(CC1OC(=O)c1cc([N+](=O)[O-])cc([N+](=O)[O-])c1)C2(C)C (stereo not given)	-7	65*	60*	-3	-1	63*	61*	62*	68*
CCOc1ccccc1C(=O)Nc1cc2c(cc1N1CCCC1)n(CC)c(=O)n2CC	-77	57*	48*	-3	-7	10	5	.	51*
CS(=O)(=O)N1CCc2cc(C(=O)Nc3ccc(COCC(F)(F)F)cc3)ccc21	2	6	18	-10	-2	13	.	.	.
O=C(ONC1=NCCCCC1)c1cccc([N+](=O)[O-])c1	-6	78*	61*	58	7	82*	38*	90*	69*
COc1ccccc1/C=C(\C#N)C(=O)c1cccn1C	13	59*	43*	-1	2	22	30	.	50*
COCCn1cnc2c1c(=O)n(Cc1ccc(C#N)cc1)c(=O)n2Cc1ccccc1	-15	0	7	-2	-4	10	.	.	.
Cc1ccc(C(=O)OCC(=O)N(C)c2ccccc2)c(C)c1	-17	52*	57*	-2	1	18	50*	.	46*
CCn1c(C(=O)O)c(S(=O)(=O)c2ccc(Cl)cc2)c2ccccc21	-30	-5	-2	4	4	8	.	.	.
COc1cc(N)c2ncsc2c1	7	.	.	.	.	.	.	.	.
CCn1c(O)c(/C=C2\C=Nc3ccccc32)sc1=Nc1ccc(C)cc1	-56	5	4	1	8	6	.	.	.
CC(C)CNC(=S)NC(=O)c1ccc([N+](=O)[O-])cc1	-32	53*	40	11	-3	26	32*	.	42*
Oc1c(Br)cc(Br)cc1C=Nc1cccc2ncccc12	-5	83*	55*	-11	24	-5	41*	.	86*
COC(=O)c1sc(-c2ccc(Cl)cc2)cc1NC(=O)c1ccccc1C(=O)O	-7	27	14	-6	2	23	.	.	.
Brc1ccc(-c2nnc3sc(CN4CCc5ccccc5C4)cn23)cc1	15	.	.	.	.	.	.	.	.
O=C(NCCOC12CC3CC(CC(C3)C1)C2)c1cccc(Br)c1	-17	53*	42*	5	1	44*	33*	46*	46*
Cc1ccc(-c2csc(NC(=O)c3ccccc3F)c2C(=O)O)cc1	31	83*	79*	1	8	74*	79*	84*	88*
CCOc1ccc(C(C)(C)C)cc1S(=O)(=O)N1CC(C)OC(C)C1 (stereo not given)	-13	55*	44*	-14	-4	32	28	.	42*
Cc1cccc(NC(=O)Cc2coc3ccc4ccccc4c23)n1	-59	51*	46*	-12	-1	31	36*	.	56*
CS(=O)(=O)Cc1ccc(C(=O)N(CCc2ccccc2)Cc2ccccc2)cc1	-2	5	3	1	-1	-6	.	.	.
CCN(CC(=O)NCc1cccs1)C(=O)c1ccc(S(=O)(=O)Nc2ccccc2Cl)cc1	.	10	7	.	.	14	.	.	.
SMILES	PfHsp90 yeast 2	tim23-1 inh	tim10-1 inh	Calb FLC	SKKanGAS inh	TIM10 inh	tim10-1 confirm	TIM10 conf	tim23-1 confirm
CN(C1CCCCC1)S(=O)(=O)c1ccc(NC(=O)c2ccco2)cc1	-14	42	44*	9	-4	11	29*	.	.
O=C(Nc1ccc(Nc2ccccc2)cc1)c1c(F)c(F)c(F)c(F)c1F	-26	21	13	1	20	11	.	.	.
BrC(=C\c1ccccc1)/C=N/Nc1ccc2nncn2n1	-6	20	-2	-4	1	15	.	.	.
C/C(=N/NC(=O)c1ccc2c(c1)OCO2)c1ccc(NC(=O)c2ccc(F)cc2)cc1	18	-11	-11	-18	.	-29	.	.	.
COc1cc(OC)cc(N(C(=O)c2snc(C(N)=O)c2N)C(C(=O)NCC2CCCO2)c2ccc(C)o2)c1 (stereo not given)	-40	7	13	-4	2	-8	.	.	.
O=C(COC(=O)c1ccc([N+](=O)[O-])s1)NCc1ccccc1	9	51*	41*	-1	3	54*	41*	32*	33
O=C(Nc1cc(C(F)(F)F)ccc1-n1cncn1)c1ccc([N+](=O)[O-])o1	-36	54*	73*	16	41	47*	64*	57*	-16
Cc1cc(=O)[nH]c(SCC(=O)C23CC4CC(CC(C4)C2)C3)c1C#N	23	74*	66*	24	0	73*	60*	59*	49*
CCCCc1ccc(/C=C2\C(=O)c3ccccc3C(O)=C2C(=O)OCC)cc1	.	50*	64*	63	109*	47*	55*	47*	59*
Cc1ccnc2nc(C(=O)OC(C)C(=O)NCc3ccccc3)nn12 (stereo not given)	-10	10	14	.	.	3	.	.	.
Cc1cccc(OCc2nnc(SCC(=O)N(C)C3CCCCC3)o2)c1	.	24	34	.	.	8	.	.	.
Oc1ccc2ccccc2c1C=NC1CCCCC1	26	55*	41*	3	-3	18	14	.	53*
CCN1C(=O)/C(=C\c2ccc3c(c2)OCO3)C(C(=O)OC)=C1C	.	50	47*	18	-8	56*	45*	43*	62*
Cc1ccc(-c2ccc([C@H]3[C@H]4C=CC[C@@H](C)[C@@H]4C(=O)N3Cc3ccccc3)c(F)c2)cc1	3	11	-5	-3	40	6	.	.	.
CCOC(=O)n1c(=O)n(Cc2cccc(C)c2)c2ccccc21	-39	59*	51*	15	6	35	41*	.	53*
